From PubChem
This is a sample that favours compounds with a hit; in the whole collection about 2.6% have one here.
HIF-2a block – HIF-2a reporter inhibitors, primary screen, luminescence, 786-0 RCC cells | 786-0 RCC cells HIF-2a reporter, luciferase luminescence, overnight | inhibition, % at 18.8 µM | 360,000 compounds, 0.72% hits;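 active = inhibition of the luminescence signal of 40% or more relative to plate controls, in a single-dose primary screen at 18.75 µM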
Shn3 inh set2 – reduction of Shn3 3'UTR firefly luciferase signal, primary screen, Schnurri-3 inhibitor project, cell-based, Clone20 osteoblasts, set 2; Clone20 osteoblast Shn3 3'UTR firefly luciferase, 24 h; inhibition, % at 12.5 µM; 360,000 compounds, 0.52% hits; AID 588674, 2011;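 active = mean inhibition of at least 75% with every replicate also reaching 75%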
Peg3 promoter – Peg3 promoter-driven luciferase inhibitors, primary screen, cell-based, HeLa, luciferase luminescence. inhibition, % at 20 µM. 360,000 compounds, 1.7% hits. HeLa PEG-Prom luciferase reporter, overnight;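 active = inhibition of at least 50% at 20 µM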
CF NFkB block – inhibitors of PAF-induced NF-kB signaling, primary screen, cell-based, GFP fluorescence, uHTS; inhibition, % at 5 µM; 360,000 compounds, 0.86% hits; AID 588850, 2011; KKLEB NF-kB-GFP reporter, GFP fluorescence overnight;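 active = at least 50% inhibition at 5 µM, scaled per plate between neutral and stimulator controls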;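 also: PAF is a Pseudomonas aeruginosa culture filtrate used as stimulus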
KKLEB tox – cytotoxicity in KKLEB CF airway cells, primary screen, cytotoxicity control for CF NF-kB inhibitor project, cell-based, uHTS, fluorescence assay plates; KKLEB CF airway cells viability, ATPlite luminescence, overnight; active compounds read low; cells stimulated with P. aeruginosa culture filtrate; activity change (cytotoxicity), % at 5 µM; 360,000 compounds, 0.36% hits;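 active = corrected activity change at or below -50% at 5 µM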
Of the large screens only hits and unclear results are named; the others gave an inactive call; ! = not active in a repeat.

CCN(CC)CCCNC(=O)c1cc(-c2ccccc2)c(N2CCCCC2)s1	Peg3 promoter 97.2
CCCCNC(=O)c1sc(=S)n2c1[nH]c(=O)c1ccc(C(=O)NCCc3ccc(OC)c(OC)c3)cc12	none
CC(C)(C)OC(=O)NCCCCCNC(=O)c1[nH]cnc1C(=O)N[C@@H](Cc1ccccc1)C(=O)OCc1ccccc1	Peg3 promoter 59
COc1ccc2cc(C)c3nnc(SCC(=O)Nc4nc(-c5ccc(F)cc5)cs4)n3c2c1	Peg3 promoter 65.5
CCn1c(/C=C/c2cc(Br)ccc2O)nc2ccccc2c1=O	Peg3 promoter 68
Cc1[nH][nH]c(=O)c1C(c1c(C)[nH][nH]c1=O)c1cn(Cc2ccccc2Cl)c2ccccc12	Peg3 promoter 56, CF NFkB block 68
COc1ccc(C(=O)NCCN(C)C)c2nc3ccccc3cc12	Shn3 inh set2 92.9, Peg3 promoter 92.2
O=[N+]([O-])c1cc(-c2csc(NCCc3nc4cc(Cl)c(Cl)cc4n3CCCO)n2)ccc1Cl	Peg3 promoter 91.8
Cc1ccc(C)c(NC(=O)CN(C)C(=O)c2ccccc2OCc2ccc(Cl)cc2)c1	none
Cc1cc(NC(=O)C2CCCCC2)nc2c1c(=O)oc1ccccc12	Peg3 promoter 50.9
COc1cc(/C=C/C(=O)O)ccc1O	none
Cc1ccc(C(=O)c2ccc(C)cc2)cc1	none
CCN1CCN(C(c2cccnc2)c2c(NC(=O)c3ccco3)sc(C)c2C)CC1 (stereo unspecified)	Peg3 promoter 55.2
C/C(Cl)=C\Cn1c(NCCc2ccccc2)nc2c1c(=O)n(C)c(=O)n2C	Shn3 inh set2 88
CC(=O)NC(c1ccc(C)cc1)c1cc([N+](=O)[O-])c2cccnc2c1O (stereo unspecified)	Peg3 promoter 54
CC(C)(C)OC(=O)NCc1ccc(CNC(=O)c2nc[nH]c2C(=O)NCc2ccc(CNC(=O)OC(C)(C)C)cc2)cc1	Shn3 inh set2 87
CCOc1ccc(C(CN2CCOCC2)C(C)=O)cc1OC (stereo unspecified)	Peg3 promoter 58.4
O=C(NC1CC1)c1cccc(NC(=O)C2CCN(S(=O)(=O)c3cccc(C(F)(F)F)c3)CC2)c1	none
CN1CCN(Cc2nc3ccccc3c(=O)n2Cc2nc(-c3ccc([N+](=O)[O-])cc3)cs2)CC1	Peg3 promoter 72
COc1cc(/C=C2/SC(=S)N(Cc3ccccc3)C2=O)ccc1OCC(=O)O	none
N#Cc1ccc(C#Cc2ccc3oc4ccccc4c(=O)c3c2)cc1	none
COc1ccc(C=C2CCc3ccccc3C2=O)cc1	KKLEB tox -52
Cn1c(=O)c2cc(NC(=O)NCc3ccccc3)ccc2n1Cc1cccc(C(F)(F)F)c1	none
CC(=O)c1cccc(Nc2ncnc3ccc(Br)cc23)c1	none
COc1ccccc1N(CC(=O)NCCSCc1cccc(C)c1)S(=O)(=O)c1ccccc1	Peg3 promoter 61
CCC(=O)N1CCCC(C(=O)c2ccc(-c3ccccc3)cc2)C1 (stereo unspecified)	none
CNS(=O)(=O)c1ccc2c(c1)NC(=O)C1CCCN21 (stereo unspecified)	Peg3 promoter 81
C[C@@H](C(=O)Nc1ccc2c(c1)OCO2)n1c(=O)[nH]c2ccccc2c1=O	none
CCn1c(SCC(=O)N/N=C/c2ccc(O)c(OC)c2)nc2ccccc21	none
CCOC(=O)[C@]12CCC=C1N(Cc1ccco1)C(=O)[C@H](CC(=O)NCc1cccs1)C2	none (no result: Shn3 inh set2, Peg3 promoter, CF NFkB block, KKLEB tox)
CC(=O)N1N=C(c2ccco2)CC1c1cccs1 (stereo unspecified)	none
COC(=O)C1=CN(c2ccc(OC)cc2)C(N)=C(C#N)C1c1ccc(OC)cc1 (stereo unspecified)	none (no result: Shn3 inh set2, Peg3 promoter, CF NFkB block, KKLEB tox)
